# The entries come from a sample that favours the strongest signals as a whole.
# B1: Pbx2CASH domain (Cryptococcus neoformans) (protein)
# chain: GIPGPNRLYRLSGPIIFTAADQEIATYGYPTGSERAVLRVEGRNTATAIQGDCRRCARVSVKNLVVDGNRKKLGRMRDFQLATGLVVLGGNEGQSIQNSWIKNPRGFTAIHIREGDKLQCSGARVEKNEIGPVGEEYDPEKDGDDPEMSPLGRPLADGVSIACRDSFIRDNTFRDNTDAAIVVYCSPGTLIHA
# How the values were obtained:
# Assay in all cases: glycan array binding signal (z-score within array); higher = stronger binding
# Settings in all cases: glycan notation: IUPAC condensed, linker removed
# [1] = target: Fuc(a1-2)Gal(b1-3)GalNAc(b1-4)[Neu5Ac(a2-3)]Gal(b1-4)Glc
# How it was run: (§1)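 The binding signal is a Z-score computed within each array. Data were drawn from 3228 arrays in the Consortium for Functional Glycomics database, restricted to those with a known protein sequence. Scores were averaged over arrays of the same protein sequence at different concentrations or buffers, and over linkers, and negative values can be taken as non-binding.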
# [2] = target: Fuc(a1-2)Gal(b1-3)[Fuc(a1-4)]GlcNAc(b1-2)Man(a1-3)[Fuc(a1-2)Gal(b1-3)[Fuc(a1-4)]GlcNAc(b1-2)Man(a1-3)]Man(b1-4)GlcNAc(b1-4)GlcNAc
# How it was run: as §1
# [3] = target: Fuc(a1-2)Gal(b1-3)[Fuc(a1-4)]GlcNAc(b1-3)[Gal(b1-4)GlcNAc(b1-6)]Gal(b1-4)Glc
# How it was run: as §1
# [4] = target: Fuc(a1-2)Gal(b1-4)GlcNAc(b1-2)Man(a1-3)[Fuc(a1-2)Gal(b1-4)GlcNAc(b1-2)Man(a1-6)]Man(b1-4)GlcNAc(b1-4)[Fuc(a1-6)]GlcNAc
# How it was run: as §1
# [5] = target: Fuc(a1-2)Gal(b1-4)[Fuc(a1-3)]GlcNAc(b1-3)GalNAc
# How it was run: as §1
# [6] = target: Fuc(a1-2)Gal(b1-4)[Fuc(a1-3)]GlcNAc(b1-3)[Neu5Ac(a2-6)Gal(b1-4)GlcNAc(b1-6)]Gal(b1-4)Glc
# How it was run: as §1
# [7] = target: Fuc(a1-2)[Gal(a1-3)]Gal(b1-4)[Fuc(a1-3)]GlcNAc
# How it was run: as §1
# [8] = target: Fuc(a1-2)[GalNAc(a1-3)]Gal(b1-4)GlcNAc(b1-2)Man(a1-3)[Fuc(a1-2)[GalNAc(a1-3)]Gal(b1-4)GlcNAc(b1-2)Man(a1-6)]Man(b1-4)GlcNAc(b1-4)[Fuc(a1-6)]GlcNAc
# How it was run: as §1
# [9] = target: Fuc(a1-2)[GalNAc(a1-3)]Gal(b1-4)[Fuc(a1-3)]GlcNAc(b1-3)GalNAc
# How it was run: as §1
# Fuc(a1-3)GlcNAc = target: Fuc(a1-3)GlcNAc
# How it was run: as §1
# [10] = target: Fuc(a1-3)[Gal(b1-4)]GlcNAc(b1-2)Man(a1-3)[Fuc(a1-3)[Gal(b1-4)]GlcNAc(b1-2)Man(a1-6)]Man(b1-4)GlcNAc(b1-4)GlcNAc
# How it was run: as §1
# Gal(a1-3)Gal(b1-3)GlcNAc = target: Gal(a1-3)Gal(b1-3)GlcNAc
# How it was run: as §1
# [11] = target: Gal(a1-3)Gal(b1-3)GlcNAc(b1-2)Man
# How it was run: as §1
# [12] = target: Gal(a1-3)Gal(b1-3)[Fuc(a1-4)]GlcNAc(b1-2)Man(a1-3)[Gal(a1-3)Gal(b1-3)[Fuc(a1-4)]GlcNAc(b1-2)Man(a1-6)]Man(b1-4)GlcNAc(b1-4)GlcNAc
# How it was run: as §1
# [13] = target: Gal(a1-3)Gal(b1-4)GlcNAc(b1-2)Man(a1-3)[Gal(a1-3)Gal(b1-4)GlcNAc(b1-2)Man(a1-6)]Man(b1-4)GlcNAc(b1-4)GlcNAc
# How it was run: as §1
# [14] = target: Gal(a1-3)Gal(b1-4)GlcNAc(b1-6)GalNAc
# How it was run: as §1
# Gal(b1-2)Gal = target: Gal(b1-2)Gal
# How it was run: as §1
# [15] = target: Gal(b1-3)GlcNAc(b1-3)Gal(b1-4)GlcNAc(b1-2)[Gal(b1-3)GlcNAc(b1-3)Gal(b1-4)GlcNAc(b1-6)]Man(a1-6)[Gal(b1-3)GlcNAc(b1-3)Gal(b1-4)GlcNAc(b1-2)Man(a1-3)]Man(b1-4)GlcNAc(b1-4)[Fuc(a1-6)]GlcNAc
# How it was run: as §1
# [16] = target: Gal(b1-3)GlcNAc(b1-3)GalNAc
# How it was run: as §1
# [17] = target: Gal(b1-3)[Fuc(a1-4)]GlcNAc(b1-2)Man(a1-3)[Gal(b1-3)[Fuc(a1-4)]GlcNAc(b1-2)Man(a1-6)]Man(b1-4)GlcNAc(b1-4)[Fuc(a1-6)]GlcNAc
# How it was run: as §1
# [18] = target: Gal(b1-3)[Fuc(a1-4)]GlcNAc(b1-6)GalNAc
# How it was run: as §1
# [19] = target: Gal(b1-3)[Neu5Ac(a2-6)]GlcNAc(b1-4)Gal(b1-4)Glc
# How it was run: as §1
# [20] = target: Gal(b1-4)GlcNAc(b1-2)Man(a1-3)[Gal(b1-4)GlcNAc(b1-2)Man(a1-6)]Man(b1-4)GlcNAc(b1-4)[Fuc(a1-6)]GlcNAc
# How it was run: as §1
# [21] = target: Gal(b1-4)GlcNAc(b1-2)[Gal(b1-4)GlcNAc(b1-4)]Man(a1-3)[GlcNAc(b1-4)][Gal(b1-4)GlcNAc(b1-2)[Gal(b1-4)GlcNAc(b1-6)]Man(a1-6)]Man(b1-4)GlcNAc(b1-4)GlcNAc
# How it was run: as §1
# [22] = target: Gal(b1-4)GlcNAc(b1-2)[Gal(b1-4)GlcNAc(b1-6)]Man(a1-6)[Gal(b1-4)GlcNAc(b1-2)Man(a1-3)]Man(b1-4)GlcNAc(b1-4)GlcNAc
# How it was run: as §1
# [23] = target: Gal(b1-4)GlcNAc(b1-3)Gal(b1-4)GlcNAc(b1-2)Man(a1-3)[Gal(b1-4)GlcNAc(b1-3)Gal(b1-4)GlcNAc(b1-2)Man(a1-6)]Man(b1-4)GlcNAc(b1-4)GlcNAc
# How it was run: as §1
# [24] = target: Gal(b1-4)GlcNAc(b1-3)Gal(b1-4)GlcNAc(b1-2)Man(a1-3)[Gal(b1-4)GlcNAc(b1-3)Gal(b1-4)GlcNAc(b1-2)Man(a1-6)]Man(b1-4)GlcNAc(b1-4)[Fuc(a1-6)]GlcNAc
# How it was run: as §1
# [25] = target: Gal(b1-4)GlcNAc(b1-3)Gal(b1-4)GlcNAc(b1-3)Gal(b1-4)GlcNAc(b1-2)Man(a1-3)[Gal(b1-4)GlcNAc(b1-3)Gal(b1-4)GlcNAc(b1-3)Gal(b1-4)GlcNAc(b1-2)Man(a1-6)]Man(b1-4)GlcNAc(b1-4)GlcNAc
# How it was run: as §1
# [26] = target: Gal(b1-4)GlcNAc(b1-3)Gal(b1-4)GlcNAc(b1-3)Gal(b1-4)GlcNAc(b1-2)Man(a1-3)[Gal(b1-4)GlcNAc(b1-3)Gal(b1-4)GlcNAc(b1-3)Gal(b1-4)GlcNAc(b1-2)Man(a1-6)]Man(b1-4)GlcNAc(b1-4)[Fuc(a1-6)]GlcNAc
# How it was run: as §1
binder,measurement,setting,value
B1,glycan array binding signal (z-score),[1],-0.327
same,glycan array binding signal (z-score),[2],0.448
same,glycan array binding signal (z-score),[3],-0.27
same,glycan array binding signal (z-score),[4],0.625
same,glycan array binding signal (z-score),[5],5.37
same,glycan array binding signal (z-score),[6],0.299
same,glycan array binding signal (z-score),[7],-0.331
same,glycan array binding signal (z-score),[8],-0.315
same,glycan array binding signal (z-score),[9],2.74
same,glycan array binding signal (z-score),Fuc(a1-3)GlcNAc,-0.751
same,glycan array binding signal (z-score),[10],-0.141
same,glycan array binding signal (z-score),Gal(a1-3)Gal(b1-3)GlcNAc,0.751
same,glycan array binding signal (z-score),[11],1.4
same,glycan array binding signal (z-score),[12],2.46
same,glycan array binding signal (z-score),[13],0.227
same,glycan array binding signal (z-score),[14],-0.025
same,glycan array binding signal (z-score),Gal(b1-2)Gal,-0.585
same,glycan array binding signal (z-score),[15],2.19
same,glycan array binding signal (z-score),[16],0.422
same,glycan array binding signal (z-score),[17],-0.077
same,glycan array binding signal (z-score),[18],1.39
same,glycan array binding signal (z-score),[19],-0.128
same,glycan array binding signal (z-score),[20],-0.487
same,glycan array binding signal (z-score),[21],0.057
same,glycan array binding signal (z-score),[22],-0.632
same,glycan array binding signal (z-score),[23],3.98
same,glycan array binding signal (z-score),[24],0.897
same,glycan array binding signal (z-score),[25],6.89
same,glycan array binding signal (z-score),[26],0.266

# Reference: the supplement of paper PMC8728848
